What all share (details): mRNA level, 48 h; actives raise or lower the signal
Read-out in assay [1]: ABC Transporter (ABCC3), ABCC3 (gene 8714)
The experiment in a line: LTEA_HepaRG_ABCC3: Life Technologies and Expression Analysis (LTEA) Assay for ABC Transporter (ABCC3) using HepaRG (AID 2283462). The method, boiled down:
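HepaRG cells in serum-free induction medium were exposed for 48 h in duplicate to 8-point half-log concentrations topping at 100 uM in 0.5% DMSO. ABCC3 mRNA was measured by qRT-PCR normalized to ACTB, GAPDH and POLR2A, with bidirectional fitting versus DMSO.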

Read-out in assay [2]: ABC Transporter (ABCB11), ABCB11 (gene 8647)
The experiment in a line: LTEA_HepaRG_ABCB11: Life Technologies and Expression Analysis (LTEA) Assay for ABC Transporter (ABCB11) using HepaRG (AID 2283463). The method, boiled down:
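HepaRG, 48 h exposure, 8-pt half-log CRC top 100 uM, 0.5% DMSO vehicle, duplicates. Readout: TaqMan qRT-PCR of ABCB11 mRNA, housekeeping-normalized (ACTB/GAPDH/POLR2A). Bidirectional fit vs DMSO baseline.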

Read-out in assay [3]: ABC Transporter (ABCC2), ABCC2 (gene 1244)
Kind of assay: LTEA_HepaRG_ABCC2: Life Technologies and Expression Analysis (LTEA) Assay for ABC Transporter (ABCC2) using HepaRG (AID 2283464). The method, boiled down:
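HepaRG cells were plated 48 h, switched to serum-free induction medium, then exposed in duplicate for 48 h to 8 concentrations (top 100 uM, half-log steps, 0.5% DMSO). ABCC2 mRNA was measured by qRT-PCR normalized to ACTB/GAPDH/POLR2A; bidirectional fitting versus DMSO.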

Read-out in assay [4]: Broad substrate specificity ATP-binding cassette transporter ABCG2 (Homo sapiens) (UniProt Q9UNQ0)
Kind of assay: LTEA_HepaRG_ABCG2: Life Technologies and Expression Analysis (LTEA) Assay for ABC Transporter (ABCG2) using HepaRG (AID 2283465). The method, boiled down: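 HepaRG, 48 h exposure, 8-pt half-log series from 100 uM, 0.5% DMSO vehicle, duplicates. Readout: ABCG2 transcript by qRT-PCR (Fluidigm array), housekeeping-normalized; bidirectional curve fit relative to DMSO baseline.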

Read-out in assay [5]: ATP-citrate lyase (ACLY), ACLY (gene 47)
The experiment in a line: LTEA_HepaRG_ACLY: Life Technologies and Expression Analysis (LTEA) Assay for ATP-citrate lyase (ACLY) using HepaRG (AID 2283466). Summed up: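 qRT-PCR readout of ACLY transcript after 48 h chemical treatment of HepaRG cells; expression normalized to three housekeeping genes. Eight-point half-log series, highest 100 uM, 0.5% DMSO vehicle. Gain or loss fitted against DMSO baseline.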

Read-out in assay [6]: Peroxisomal acyl-coenzyme A oxidase 1 (ACOX1) gene, ACOX1 (gene 51)
Kind of assay: LTEA_HepaRG_ACOX1: Life Technologies and Expression Analysis (LTEA) Assay for Peroxisomal acyl-coenzyme A oxidase 1 (ACOX1) gene using HepaRG (AID 2283467). Summed up: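 HepaRG, 48 h chemical exposure, 8-pt half-log series from 100 uM top, 0.5% DMSO vehicle, duplicates. Readout: ACOX1 mRNA by Fluidigm qRT-PCR, housekeeping-normalized; bidirectional fit vs DMSO baseline.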

Read-out in assay [7]: Alkaline Phosphatase, Placental (ALPP) gene, ALPP (gene 250)
The experiment in a line: LTEA_HepaRG_ALPP: Life Technologies and Expression Analysis (LTEA) Assay for Alkaline Phosphatase, Placental (ALPP) gene using HepaRG (AID 2283468). Summed up:
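Differentiated human HepaRG cells were plated and cultured 48 h, then exposed in duplicate for 48 h in serum-free induction medium to eight half-log concentrations from 100 uM in 0.5% DMSO. ALPP mRNA was measured by TaqMan qRT-PCR, normalized to ACTB, GAPDH, POLR2A.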

Read-out in assay [8]: Bcl-2 (BAD) gene, BAD (gene 572)
The experiment in a line: LTEA_HepaRG_BAD: Life Technologies and Expression Analysis (LTEA) Assay for Bcl-2 (BAD) gene using HepaRG (AID 2283469). The method, boiled down:
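HepaRG, 48 h exposure, 8-pt half-log curve from 100 uM in 0.5% DMSO, duplicates. Readout: TaqMan qRT-PCR for BAD mRNA, housekeeping-normalised (ACTB/GAPDH/POLR2A); gain or loss fitted against DMSO baseline.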

Read-out in assay [9]: Bcl-2 (BAX) gene, BAX (gene 581)
Kind of assay: LTEA_HepaRG_BAX: Life Technologies and Expression Analysis (LTEA) Assay for Bcl-2 (BAX) gene using HepaRG (AID 2283470). Summed up:
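Cells were thawed, plated for 48 h, moved to serum-free induction medium and dosed for 48 h (highest concentration 100 uM, half-log steps, 0.5% DMSO). Total RNA was then analysed for BAX expression by qRT-PCR.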

Read-out in assay [10]: Alpha-fetoprotein (AFP) gene, AFP (gene 174)
The experiment in a line: LTEA_HepaRG_AFP: Life Technologies and Expression Analysis (LTEA) Assay for Alpha-fetoprotein (AFP) gene using HepaRG (AID 2283472). Summed up:
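Chemicals were tested on differentiated HepaRG cells for 48 hours at eight concentrations up to 100 uM, with 0.5% DMSO as vehicle. AFP expression was then quantified by qRT-PCR and analyzed for gain or loss relative to DMSO.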

Read-out in assay [11]: BCL2L11 (gene 10018)
The experiment in a line: LTEA_HepaRG_BCL2L11: Life Technologies and Expression Analysis (LTEA) Assay for Bcl-2 (BCL2L11) gene using HepaRG (AID 2283473). Summed up:
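Differentiated human HepaRG cells in serum-free induction medium were exposed in duplicate for 48 h to eight concentrations (top 100 uM, half-log steps, 0.5% DMSO). BCL2L11 mRNA was quantified by TaqMan qRT-PCR, normalized to ACTB/GAPDH/POLR2A, bidirectional fit versus DMSO.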

Read-out in assay [12]: Apolipoprotein A-V (APOA5) gene, APOA5 (gene 116519)
Kind of assay: LTEA_HepaRG_APOA5: Life Technologies and Expression Analysis (LTEA) Assay for Apolipoprotein A-V (APOA5) gene using HepaRG (AID 2283474). Summed up:
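Differentiated human HepaRG cells were exposed in duplicate for 48 h to eight half-log concentrations from 100 uM in 0.5% DMSO. APOA5 mRNA was quantified by TaqMan qRT-PCR, normalized to ACTB, GAPDH and POLR2A, and fitted bidirectionally against DMSO.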

Read-out in assay [13]: Apoptosis regulator Bcl-2 (Homo sapiens) (UniProt P10415)
The experiment in a line: LTEA_HepaRG_BCL2: Life Technologies and Expression Analysis (LTEA) Assay for Bcl-2 gene using HepaRG (AID 2283475). The method, boiled down: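 Plated human HepaRG cells are exposed to test chemicals for 48 h across eight concentrations from 100 uM downward in half-log steps (0.5% DMSO). BCL2 expression is then measured by qRT-PCR with housekeeping normalisation and fitted bidirectionally against vehicle.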

Read-out in assay [14]: Bcl-2 (BID) gene, BID (gene 637)
The experiment in a line: LTEA_HepaRG_BID: Life Technologies and Expression Analysis (LTEA) Assay for Bcl-2 (BID) gene using HepaRG (AID 2283476). Summed up: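 Cells are plated, cultured 48 h, switched to serum-free induction medium, then dosed 48 h (100 uM top, half-log steps, 0.5% DMSO). RNA is isolated and BID expression read by qRT-PCR.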

Read-out in assay [15]: Caspase-3 (Homo sapiens) (UniProt P42574)
Kind of assay: LTEA_HepaRG_CASP3: Life Technologies and Expression Analysis (LTEA) Assay for cysteine-aspartic acid protease (CASP3) using HepaRG (AID 2283477). Summed up: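 Differentiated human HepaRG cells in serum-free induction medium were exposed 48 h to 8-point half-log concentrations from 100 uM (0.5% DMSO vehicle). CASP3 mRNA was measured by qRT-PCR, normalised to ACTB, GAPDH and POLR2A, with bidirectional fitting against DMSO.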

Read-out in assay [16]: Cytochrome P450 (CYP24A1), CYP24A1 (gene 1591)
The experiment in a line: LTEA_HepaRG_CYP24A1: Life Technologies and Expression Analysis (LTEA) Assay for Cytochrome P450 (CYP24A1) using HepaRG (AID 2283478). Summed up:
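Differentiated HepaRG cells, pre-cultured 48 h, were exposed in duplicate for 48 h in serum-free induction medium to 8 half-log concentrations (top 100 uM, 0.5% DMSO). CYP24A1 mRNA was quantified by TaqMan qRT-PCR, normalized to ACTB/GAPDH/POLR2A, fitted bidirectionally versus DMSO.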

Read-out in assay [17]: Cytochrome P450 (CYP1A2), CYP1A2 (gene 1544)
Kind of assay: LTEA_HepaRG_CYP1A2: Life Technologies and Expression Analysis (LTEA) Assay for Cytochrome P450 (CYP1A2) using HepaRG (AID 2283479). Summed up:
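Differentiated human HepaRG cells in serum-free induction medium were exposed in duplicate for 48 h to 8-point half-log concentrations up to 100 uM in 0.5% DMSO. CYP1A2 mRNA measured by qRT-PCR, normalized to ACTB, GAPDH, POLR2A; bidirectional fit vs DMSO.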

Read-out in assay [18]: cysteine-aspartic acid protease (CASP8), CASP8 (gene 841)
The experiment in a line: LTEA_HepaRG_CASP8: Life Technologies and Expression Analysis (LTEA) Assay for cysteine-aspartic acid protease (CASP8) using HepaRG (AID 2283480). The method, boiled down:
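qRT-PCR readout of CASP8 mRNA, normalized to three housekeeping genes, after 48 h chemical exposure of HepaRG cells; 8-point half-log series, top 100 uM, 0.5% DMSO vehicle. Bidirectional curve fitting against DMSO baseline.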

Read-out in assay [19]: growth arrest and DNA damage 45 (GADD45B), GADD45B (gene 4616)
The experiment in a line: LTEA_HepaRG_GADD45B: Life Technologies and Expression Analysis (LTEA) Assay for growth arrest and DNA damage 45 (GADD45B) using HepaRG (AID 2283461). The method, boiled down:
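Differentiated HepaRG cells, plated 48 h then switched to serum-free induction medium, were exposed 48 h in duplicate to eight half-log concentrations from 100 uM in 0.5% DMSO; mRNA quantified by qRT-PCR, normalized to ACTB/GAPDH/POLR2A, bidirectional fit versus DMSO.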

Read-out in assay [20]: adenosine kinase (ADK) gene, ADK (gene 132)
The experiment in a line: LTEA_HepaRG_ADK: Life Technologies and Expression Analysis (LTEA) Assay for adenosine kinase (ADK) gene using HepaRG (AID 2283471). Summed up:
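ADK expression quantified by qRT-PCR, normalised to three housekeeping genes, after 48 h exposure of HepaRG cells to eight concentrations (top 100 uM, half-log steps, duplicate, 0.5% DMSO). Up- or down-regulation fitted relative to vehicle.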

Results on three molecules are retold here after PubChem BioAssay (EPA / NIEHS).

Calls of active or inactive are those of the source. The calls were made as follows: active = hit-call score of the fitted dose curve at least 0.9, where 1 is the maximum; inactive = score below 0.9.

Apoptosis regulator Bcl-2 (Homo sapiens), sequence (P10415 whole entry, looked up): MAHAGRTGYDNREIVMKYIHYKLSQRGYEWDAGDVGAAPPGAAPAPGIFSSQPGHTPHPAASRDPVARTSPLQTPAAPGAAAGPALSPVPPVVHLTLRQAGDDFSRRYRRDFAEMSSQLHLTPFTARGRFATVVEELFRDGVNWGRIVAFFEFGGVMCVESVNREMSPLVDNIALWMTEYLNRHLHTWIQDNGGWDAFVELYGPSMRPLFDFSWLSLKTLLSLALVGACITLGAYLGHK
Broad substrate specificity ATP-binding cassette transporter ABCG2 (Homo sapiens), sequence (Q9UNQ0 whole entry, looked up): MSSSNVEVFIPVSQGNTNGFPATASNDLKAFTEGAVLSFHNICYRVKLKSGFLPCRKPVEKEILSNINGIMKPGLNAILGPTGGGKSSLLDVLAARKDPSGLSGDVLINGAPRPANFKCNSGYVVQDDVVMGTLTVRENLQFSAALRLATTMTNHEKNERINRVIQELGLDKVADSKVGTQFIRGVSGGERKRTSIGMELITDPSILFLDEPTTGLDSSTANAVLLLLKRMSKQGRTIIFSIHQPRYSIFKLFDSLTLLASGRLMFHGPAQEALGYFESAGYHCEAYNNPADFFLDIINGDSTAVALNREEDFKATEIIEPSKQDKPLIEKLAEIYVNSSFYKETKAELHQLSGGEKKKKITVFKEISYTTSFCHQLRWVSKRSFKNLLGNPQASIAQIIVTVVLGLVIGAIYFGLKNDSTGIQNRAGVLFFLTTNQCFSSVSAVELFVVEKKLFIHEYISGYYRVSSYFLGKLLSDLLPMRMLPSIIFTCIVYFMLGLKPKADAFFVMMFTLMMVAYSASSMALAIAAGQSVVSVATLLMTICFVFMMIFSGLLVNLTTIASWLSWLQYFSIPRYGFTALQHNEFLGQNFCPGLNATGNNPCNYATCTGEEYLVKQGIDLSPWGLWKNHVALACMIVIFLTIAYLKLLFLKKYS
Caspase-3 (Homo sapiens), sequence (P42574 whole entry, looked up): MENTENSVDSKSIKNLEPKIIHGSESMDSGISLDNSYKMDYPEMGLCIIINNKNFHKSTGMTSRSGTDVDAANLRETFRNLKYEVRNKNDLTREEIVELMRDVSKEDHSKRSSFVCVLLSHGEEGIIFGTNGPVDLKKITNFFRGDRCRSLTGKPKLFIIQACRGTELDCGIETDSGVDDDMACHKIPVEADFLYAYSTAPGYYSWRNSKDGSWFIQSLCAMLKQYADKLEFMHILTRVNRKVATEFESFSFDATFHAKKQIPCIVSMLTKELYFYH

As for `CCOC(N)=O`, the call in [1], in [2], in assay [3], in [4], in assay [5] and in assay [6] was inactive. Further, the result in assay [7], in [8], in assay [9], in assay [10], in [11] and in assay [12] was inactive. Besides, the outcome in assay [13], in assay [14], in assay [15], in [16], in assay [17] and in assay [18] was inactive.
Turning to `CC(C)c1nnc2ccc(-c3ocnc3-c3cc(F)ccc3F)cn12`, the result in assay [19], in assay [5], in [6], in [8], in assay [9] and in assay [20] was inactive. The outcome in assay [11], in [13], in [14], in assay [15], in assay [16] and in assay [17] was inactive. Further, the call in [18] was inactive. Moreover, the AC50 (commonly the concentration at which the activity in the assay is half-maximal) was 50 µM (active) in assay [1]; 81 µM (active) in assay [2]; 0.384 µM (active) in [4]; 39.6 µM (active) in assay [7]; 50 µM (active) in assay [10]; 56.3 µM (active) in assay [12].
Regarding `CC1(C)C(=O)N(Cl)C(=O)N1Cl`, the outcome in assay [19], in assay [1], in assay [2], in assay [4], in assay [5] and in [6] was inactive. Further, the result in assay [7], in [8], in assay [9], in [20], in assay [10] and in [11] was inactive. In addition, the molecule was called inactive in assay [13], in assay [14], in assay [15], in assay [16] and in assay [18]. In addition, the AC50 in assay [17] is 50 µM (active).
